Data taken from ChEMBL document CHEMBL3988442, “University of Dundee, Small-Polar-MMV Screening Library” (2021).
The campaign covered roughly 69,000 compounds. About 950 (1.4%) showed an effect of 50% or more. The sample holds strong results, similar compounds and a random draw of the others, so the mix is not that of the screen.

Test system: Mycobacterium tuberculosis
Assay: Cornell M. t heat shock assay; also: in the data most compounds retested in dose-response had high values
Format: functional, organism-based
Design: dose or concentration left out as unconfirmed

Row | SMILES | Percent Effect [%]
1 | Cn1ncc2c1CN(Cc1cccnc1)CC2COCC1CC1.O=C(O)C(F)(F)F.O=C(O)C(F)(F)F.O=C(O)C(F)(F)F (configuration not stated) | -6.244
2 | Cn1cccc1C1CCCN1Cc1noc(C(C)(C)C)n1 (configuration not stated) | -40.09
3 | O=C(Nc1ccc(=O)n(Cc2ccccc2Cl)c1)C1CC1 | 42.02
4 | COc1ncc(-c2cc(-c3ccn(C)c3)nc(N)c2C#N)cn1 | -43.44
5 | Cc1cc(C(=O)N2CC[C@]3(C[C@@H](OCc4ccccn4)CO3)C2)c(C)o1.O=C(O)C(F)(F)F | 38.17
6 | Cc1cc(N2CCC(CO)(CC3CCCCO3)CC2)c2ccccc2n1 (configuration not stated) | -3.721
7 | COCCn1cc2c(n1)C(CNC(=O)c1cc(C)[nH]c1C)OCC2 (configuration not stated) | 38.13
8 | CC(C)CN1C[C@H](COCc2ccccc2)Oc2ncccc2C1=O | 61.32
9 | COCCNC(=O)[C@H]1CN(Cc2sccc2C)C[C@H]2OCC[C@@H]12.O=C(O)C(F)(F)F | -45.09
10 | O=C1N(Cc2ccc(F)cc2)CCCC12CCN(C1CCSCC1)C2 (configuration not stated) | 56.84
11 | Cc1nocc1C(=O)N1CCOC2(COCCN(C(C)C)C2)C1.O=C(O)C(F)(F)F (configuration not stated) | 1.76
12 | CC(NCCCN1CCCC1=O)c1cc(Br)ccc1F (configuration not stated) | 13.95
13 | O=C(C1CC=CC1)N1CCC2(CCN(Cc3ccccn3)C2=O)C1.O=C(O)C(F)(F)F (configuration not stated) | -18.77
14 | O=C(c1ccccc1)N1CC[C@H]2C[C@H](c3nnc(C4CC4)o3)O[C@@H]2C1 | 57.91
15 | Cc1cc(C2CCNCC2)nc(-c2ccsc2)n1.Cl | -13.2
16 | COC[C@]1(O)CCN(Cc2c[nH]c(CC3CCCC3)n2)CC1(C)C | -12.53
17 | COCCn1c2c(ccc1=O)CC(NCc1cccnc1OC)CC2.O=C(O)C(F)(F)F.O=C(O)C(F)(F)F (configuration not stated) | 19.47
18 | Cc1cnc(N2CC[C@H]3[C@@H]2CCC(=O)N3c2ccccc2)nc1.O=C(O)C(F)(F)F | 36.02
19 | Cc1cccc(C(=O)N2C[C@@H](C)[C@@]3(CCN(c4ccsc4)C3=O)C2)n1.O=C(O)C(F)(F)F | 5.09

Row | SMILES | Percent Effect [%]
20 | CCC(CO)N(Cc1ccccn1)C(=O)c1ccc(=O)[nH]c1 (configuration not stated) | 1.592
21 | CC/N=c1\c(NC(=O)C(C)(C)C)c(O)oc2ccccc12 | -10.16
22 | COCCN1CC[C@H]2OCC[C@@H](C(=O)N3CCCO3)[C@H]2C1.O=C(O)C(F)(F)F | -19.22
23 | CCCc1nc(NCCCOC)c2c(n1)c(C)nn2CC | -13.02
24 | CO[C@H]1[C@@H]2CC[C@H]1CN(c1nc(C)nc3ccsc13)C2 | 7.911
25 | O=C(Nc1cccc(F)c1)NC1CCN(Cc2ccncc2)CC1 | -8.889
26 | CC(=O)N1C[C@@H]2CC[C@H](C1)N(S(=O)(=O)c1cc(F)ccc1C)C2 | -2.155
27 | CC(NCCn1cccn1)c1ccccc1F (configuration not stated) | -16.32
28 | COc1ccccc1Oc1ncccc1CNC(=O)[C@@H](C)NC(C)=O | 11.05
29 | O=C1C[C@H]2CC[C@@H](CN1)N2C(=O)CCc1ccccc1 | 16.33
30 | Cc1cccn2cc(CN3CCCC(O)C3)nc12 (configuration not stated) | -6.265
31 | O=C(O)C(F)(F)F.O=C(O)C(F)(F)F.O=C(O)C(F)(F)F.c1cncc(CN2CCCn3nnc(CN4CCCC4)c3C2)c1 | -36.4
32 | OCC(O)CN1CCc2onc(-c3ccc(C(F)(F)F)cc3)c2C1 (configuration not stated) | 97.28
33 | CC1c2ncc(CNC(=O)C3CC3)n2CCN1Cc1cccnc1.O=C(O)C(F)(F)F.O=C(O)C(F)(F)F (configuration not stated) | -10.62
34 | Cc1csc2c(N3CCNC(C(=O)Nc4ccc(F)cc4)C3)ncnc12 (configuration not stated) | 27.39
35 | COc1ccc(CN(Cc2ccccn2)Cc2cncn2C)cc1.O=C(O)CC(O)(CC(=O)O)C(=O)O | 72.33
36 | CC(CN1CCOCC1)n1cncc1-c1ccc2c(c1)CCCN2C.Cl (configuration not stated) | -23.4
37 | Cc1cnc(NS(=O)(=O)c2ccccc2)s1 | 4.612
38 | CN(C)Cc1nc(C(=O)N2CCCC(COc3ccc(F)cc3)C2)cs1 (configuration not stated) | -4.47

Row | SMILES | Percent Effect [%]
39 | CCc1nnc2n1CCN(Cc1ncc(-c3ccc(Cl)cc3)o1)C2 | -1.022
40 | O[C@@H]1CN(Cc2cccnc2)C[C@H]1Oc1ccccc1 | -6.962
41 | O=C(O)C(F)(F)F.O=C(c1cnccn1)N1CCC2(CC1)CCN(Cc1ccccn1)C2=O | -24.58
42 | Cc1ccc(C(C)N(C)CCS(=O)(=O)CCC(N)=O)cc1 (configuration not stated) | 68.62
43 | C[C@]1(O)CN(Cc2ncccc2F)CC[C@@H]1Oc1cccc(F)c1 | 32.25
44 | Cc1ccc(C(=O)N2CC(=O)N(Cc3cccs3)CC(O)C2)cc1 (configuration not stated) | 58.25
45 | Cc1nc(Nc2nncs2)cc(C2CCCN2C)n1 (configuration not stated) | -13.41
46 | CN(C)CCOCc1nnc2n1CCN(Cc1ccoc1)CC2.O=C(O)C(F)(F)F.O=C(O)C(F)(F)F | -36.04
47 | O=C(c1ccco1)N1C(CO)[C@]2(O)CC[C@H]1CC2 (some centres not stated) | 34.52
48 | Cc1ccc(N2N=C(C(=O)NCC3CC3)S(=O)(=O)c3cccnc32)cc1 | 9.457
49 | Cc1cc(-c2cnn(CCNC(=O)c3cc[nH]n3)c2C2CC2)on1 | 53.69
50 | Cn1cc(C[C@H]2[C@H](O)CCN2CC2CCOCC2)cn1.O=C(O)C(F)(F)F | 6.354
51 | O=C(O)C(F)(F)F.O=C(O)C(F)(F)F.c1cnn(Cc2nnc3n2CCCN(Cc2ccsc2)C3)c1 | -42.35
52 | NC(CC1CCCC1)c1ccc(Oc2ccccc2)cc1 (configuration not stated) | 102.825
53 | Cn1ncc2c1NC(=O)CC2c1ccc(Cl)cc1Cl (configuration not stated) | 51.94
54 | COc1cc(CNC(C)Cn2cccn2)cc(OC)c1 (configuration not stated) | -10.57
55 | CCOC(=O)CNC(=O)C1OC(c2ccccc2)=NN1C(C)=O (configuration not stated) | 54.14
56 | COC1CN(C(=O)CC2CCCC2)CCC(=O)N(C)c2ccccc21 (configuration not stated) | 50.44
57 | CC(C)n1c(C2CCCN(CC(=O)NC3CC3)C2)nc2ccccc21 (configuration not stated) | -32.24
